Source: PubChem (National Center for Advancing Translational Sciences (NCATS))
PNC assembly inh = High Content Assay for Compounds that inhibit the Assembly of the Perinucleolar Compartment. PC3M PTB-GFP, PNC prevalence imaging, 16 h; active compounds read low. 140,000 compounds, 3.1% hits. activity change (PNC), negative = inhibition, % at 10 µM;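 active means readout at or below -70, meaning at least 70% loss of cells showing the perinucleolar compartment, a nuclear body marking cancer cells; inconclusive means readout between -30 and a set limit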;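 further: plate controls were DMSO wells for no effect and camptothecin positive control wells for full effect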
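Read-out is percentage of cells bearing a perinucleolar compartment, from automated 20x imaging of fixed, Hoechst-stained PC3M PTB-GFP cells. Cells were seeded 4 h, then exposed 16 h to compound (23 nl of library stock) in duplicate plates.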
ALDH1A1 block = qHTS Assay for Inhibitors of Aldehyde Dehydrogenase 1 (ALDH1A1); Purified ALDH1A1, NADH fluorescence, propionaldehyde substrate; 220,000 compounds, 7.3% hits; Potency, µM (series often up to 75.3 µM), without a hit: at the top dose activity, negative = inhibition, usual class: inhibitors;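 further: potency means the concentration at half of the fitted maximal effect; plate controls were no enzyme wells and a reference inhibitor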
HPGD inh = qHTS Assay for Inhibitors of HPGD (15-Hydroxyprostaglandin Dehydrogenase). 15-hydroxyprostaglandin dehydrogenase [NAD(+)] (Homo sapiens), P15428. purified HPGD, NADH fluorescence kinetic, PGE2 substrate. 150,000 compounds, 4.3% hits. Potency, µM, without a hit: at the top dose activity change, negative = inhibition, most hits filed as inhibitors; further: potency means the concentration at half of the fitted maximal effect
Target sequence (P15428 whole entry, looked up): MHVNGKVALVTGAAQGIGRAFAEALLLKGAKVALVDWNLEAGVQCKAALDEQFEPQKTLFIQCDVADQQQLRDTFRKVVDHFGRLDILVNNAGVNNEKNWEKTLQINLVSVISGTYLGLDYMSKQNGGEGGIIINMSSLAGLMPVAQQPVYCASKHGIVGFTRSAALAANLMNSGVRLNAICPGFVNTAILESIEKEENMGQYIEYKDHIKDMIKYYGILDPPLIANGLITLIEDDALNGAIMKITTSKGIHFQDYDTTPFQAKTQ
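20 nM HPGD preincubated 15 min at room temperature with compound in 50 mM Tris-HCl pH 8, 0.01% Tween 20. Started with 1 mM NAD+ and 30 uM prostaglandin E2; NADH fluorescence (360/450 nm) read 5 times over 30-s intervals, last minus first.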
* hit, by the source's call; u = inconclusive; x = not tested or not shown; [ ] = remark or other dose. This is a sample that favours compounds with a hit; in the whole collection about 11% have one here. Unless noted, the call rests on the fitted dose curve; in most records, active means well fitted inhibition curve with a large enough effect (not every such curve was filed as active); inconclusive means small, poorly fitted or top-dose-only effect, or another doubt; inactive means no such curve, though single readings can be large or run the other way. Unless noted, on the % scale 0 is the no-effect control and ±100 the full control effect.

SMILES	PNC assembly inh	ALDH1A1 block	HPGD inh
Cc1nn(-c2ccccc2)c(-c2ccccc2[N+](=O)[O-])c1C(=O)O	x	-9%	x
O=S1(=O)c2ccccc2N=NN1Cc1cc(Cl)cc(Cl)c1	18	u	u
C=CCn1c(SCC(=O)N2CCc3ccccc3C2)nnc1-c1ccncc1	39	-12%	-19%
CCN(CC)c1ccc(/C=C(\C#N)c2ccccn2)cc1	u	u	-16%
COc1cc2c(cc1OC)CN(Cc1ccc(C)s1)CC2	11	28µM*	-10%
O=C1NC(=O)/C(=C/C(=O)N2CCOCC2)S1	x	-3%	x
O=C(CCNC(=O)c1ccccc1)Nc1cccnc1	x	8%	x
CC(=O)Nc1cccc2ncccc12	u	4%	2%
Cc1c(Nc2cc(N3CCCCCC3)c3nonc3c2[N+](=O)[O-])c(=O)n(-c2ccccc2)n1C	u	5%	11µM*
CCOC(=O)c1sc(NC(=O)CSc2nc(C)cc(C)c2C#N)c(C#N)c1C	79	u	-29%
CC(C)Sc1n[nH]c(=O)n1-c1ccccc1	x	-1%	x
Cc1[nH]n(-c2ccccc2)c(=O)c1N=Nc1ccccc1O	x	-11%	x
O=[N+]([O-])c1ccc2nc(NCCCO)nc(-c3ccccc3)c2c1	28	1%	14µM*
COc1ccc(N2C(=O)C(Cl)=C(NCc3ccccc3)C2=O)cc1	22	-8%	-30%
CC(C)OCC(O)CN1CCNCC1 (centres undefined)	14	8%	4%
O=C(c1ccc(Cn2cc(Br)cn2)o1)n1cccn1	-83*	-13%	-2%
Cc1nn2c(COc3ccc(NC(=O)c4ccccc4Cl)cc3)nnc2c2ccccc12	14	5%	14µM*
Cc1ccc(C2=Nc3ccccc3N(C(=O)c3ccccc3)C(C)C2)cc1 (centres undefined)	51	-2%	-11%
CCc1ccccc1O	x	3%	-4%
CCNC(=S)Nc1ccc(OCC)cc1	-86*	4%	0%
COc1ccc(C(=O)N2CCN(c3cccc(Cl)c3)CC2)cc1	41	4%	4%
c1ccc(-n2c(SCC3CCCCO3)nnc2-c2cccs2)cc1 (centres undefined)	2	3%	x
CCCSc1nc(-n2ncc(C#N)c2N)c2c3c(sc2n1)CCC(C)C3 (centres undefined)	38	4µM*	u
Cc1nc2cc3nc(C(F)(F)F)[nH]c3cc2[nH]1	u	-7%	60%
c1cncc(-c2noc(-c3cccc4ccccc34)n2)c1	-15	u	u
SMILES	PNC assembly inh	ALDH1A1 block	HPGD inh
COc1ccc(OC[C@@H](CO)OC)cc1	x	14%[13.5 µM]	x
C=C1C(=O)C=C2CN(C(=O)c3ccccc3)[C@@](Cc3ccc(F)cc3)(C(=O)OC)[C@@H]12	-119*	-1%	16µM*
Cn1c(-c2ccc(F)cc2)cnc1NCc1ccc(C#N)cc1	-10	5µM*	-14%
O=C1NCCCC1C(=O)N/N=C/c1cccc([N+](=O)[O-])c1 (centres undefined)	x	-10%	x
CCOC(=O)c1ccc(NC(=S)NCCCN2CCOCC2)cc1	x	-1%	x
O=C(CCNS(=O)(=O)c1ccc(Br)s1)NCc1ccc2c(c1)OCO2	x	-5%	x
O=C(O)CNCCc1ccccc1	x	13%[13.5 µM]	-5%
COc1ccc(/C=N/NS(=O)(=O)c2ccc(F)cc2)cc1COc1cc(F)ccc1[N+](=O)[O-]	x	35µM*	x
COc1ccccc1CCNC(=O)C1CCCO1 (centres undefined)	-14	-4%	18µM*
O=C(/C=C/c1ccccc1)Oc1cccc(C(=S)N2CCOCC2)c1	x	4.5µM*	x
COc1ccc(-c2cc(C(=O)OCC(=O)c3cccc([N+](=O)[O-])c3)c3cc(C)ccc3n2)cc1	-8	12%	-2%
CC1=CC(=O)NS(=O)(=O)O1	x	7%	-7%
Cn1nnnc1SCC1=C(C(=O)O)N2C(=O)C(NC(=O)C(OC=O)c3ccccc3)C2SC1 (centres undefined)	x	-14%	-7%
CCOc1ccccc1-c1c2cc(O)c(=O)cc-2oc2cc(O)c(O)cc12	-83*	20µM*	18µM*
CCN(CC)CC(=O)NC12CC3CC(CC(C3)C1)C2	-6	7%	-22%
COC(=O)C1=C(C)Nc2c(c(=O)n(C)c(=O)n2C)C1c1ccncc1 (centres undefined)	u	3%	u
COc1ccc(Cc2nnc(Nc3ccc4c(c3)OCCO4)[nH]c2=O)cc1	x	-4%	x
CCN(CC)C(=O)C(=O)c1cccn1-c1ccc(C#N)cc1	x	4%	x
COCCn1c(SCC(=O)Nc2ccc(C)cc2C)nc2c(oc3ccccc32)c1=O	-107*	1%	-17%
CCOC(=O)C1=C(C)NC(=O)NC1c1ccc(OC(=O)c2ccco2)c(OC)c1 (centres undefined)	-16	1%	-7%
Cn1c(SCC(=O)N2CCCc3ccccc32)nnc1-c1c[nH]c2ccccc12	u	u	0%
O=C(NNC(=O)c1ccccc1[N+](=O)[O-])c1ccccc1[N+](=O)[O-]	x	22µM*	x
CC(C)(C)C1CCC2(CC1)SCC(=O)N2c1ccccc1 (centres undefined)	u	u	-7%
CC(=O)N1N=C(C)CC1c1ccc(O)cc1 (centres undefined)	26	8%	1%
CCOc1ccc(NC(=S)Nc2cc(C)[nH]n2)cc1	x	14µM*	x
SMILES	PNC assembly inh	ALDH1A1 block	HPGD inh
CSc1cccc(NC(=S)N(CCCN2CCC(C)CC2)Cc2cccs2)c1	x	-14%	x
COCc1c(C(=O)NC2CCCCCC2)oc2ccccc12	x	11µM*	x
COc1cc(/C=N/NC(=O)c2ccc3ccccc3c2)ccc1Oc1ccc([N+](=O)[O-])cn1	27	11%	-5%
C/C(CCS(=O)(=O)c1ccccc1)=N/O	x	-8%	x
C=COCC1CN2C(CCC(C)C2c2ccc(Br)cc2)C(=O)O1 (centres undefined)	x	7%[13.5 µM]	x
Cc1ccc(OCc2nnc(SCC(=O)N3CCOCC3)n2C)cc1	-107*	-1%	-14%
CCC(C)(C)C	x	3%	-19%
Cc1cc(C)cc(NS(=O)(=O)c2cnc(Cl)c(Cl)c2)c1	u	3.5µM*	-10%
Cc1cc(NC(=S)Nc2cccnc2)ccc1Br	x	22µM*	x
FC(F)(F)c1cnc2c(-c3ccccc3)n[nH]c2c1	x	11%	x
CC(C)N=c1scc(-c2ccco2)n1/N=C/c1ccc(O)c(O)c1	11	-4%	32µM*
C/C(=N/Nc1nc(C)cc(=O)[nH]1)C(=O)O	x	5%[13.5 µM]	1%
CCOC(=O)c1ccc(-c2c(C(=O)OCC)oc3cc(O)c(CC)cc3c2=O)o1	2	10µM*	-17%
COC(=O)c1ccccc1NC(=O)COC(C)=O	18	5.6µM*	0%
